HTR2A ag = activates the mouse 5-HT2A serotonin receptor; CHO-K1 mHTR2A beta-arrestin complementation, luminescence; percent of 30 µM serotonin response; activation, % at 7.6 µM; hit rate 0.66% among 360,000; AID 624169;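 active = activation above a run cutoff, the mean activation of all tested compounds plus 3 SD, cut at about 14% in these data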
OPRM1-OPRD1 inv = inverse agonists of human mu-delta opioid receptor heterodimerization; P35372+P41143; cell-based MOR-DOR heterodimer luminescence, inverse agonism; inhibition, % at 9.3 µM; hit rate 0.21% among 340,000; AID 504357; in the data active = inhibition above about 22%, passing the limit was not always enough
HTR5A ag ctr = HTR5A agonism, opioid heterodimer counter-screen | HTR5A agonist assay, luminescence, cell-based | activation, % at 9.3 µM | hit rate 0.61% among 340,000 | AID 504692; in the data active = activation mostly above about 9.5%, no sharp cut-off; inactive = mostly below about 7.6%
Target sequence (P47898 whole entry, looked up): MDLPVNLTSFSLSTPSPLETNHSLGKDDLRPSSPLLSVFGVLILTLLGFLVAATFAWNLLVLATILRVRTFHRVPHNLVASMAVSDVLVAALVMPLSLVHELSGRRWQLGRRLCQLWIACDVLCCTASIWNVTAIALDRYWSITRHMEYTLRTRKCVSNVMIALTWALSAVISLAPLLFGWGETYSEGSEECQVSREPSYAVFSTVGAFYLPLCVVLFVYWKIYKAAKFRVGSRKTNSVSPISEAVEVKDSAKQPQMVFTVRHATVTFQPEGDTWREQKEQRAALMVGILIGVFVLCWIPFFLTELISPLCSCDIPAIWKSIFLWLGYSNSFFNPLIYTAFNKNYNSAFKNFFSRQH
HTR5A inv ctr = counter-screen for OPRM1-OPRD1 inverse agonists: human HTR5A inverse agonism | hit rate 0.083% among 340,000 | HTR5A cell line, luminescence | AID 504634 | inhibition, % at 9.3 µM | P47898; in the data active = inhibition mostly above about 23%, no sharp cut-off; inactive = mostly below about 18%
OPRM1-OPRD1 ag = agonists of human mu-delta opioid receptor heterodimerization; P35372+P41143; cells, OPRM1-OPRD1 heterodimerization, luminescence; activation, % at 9.3 µM; hit rate 0.3% among 340,000; in the data active = activation above about 18%
Hits are given with their value; - = inactive; . = not tested or not shown. This is a sample that favours compounds with a hit; in the whole collection about 1.6% have one here.

SMILES	HTR2A ag	OPRM1-OPRD1 inv	HTR5A ag ctr	HTR5A inv ctr	OPRM1-OPRD1 ag
CCCCCCCCCCOC(=O)Cn1c(COc2cccc(C)c2)[n+](C)c2ccccc21	-	-	13	-	-
CC(=O)Nc1ccccc1-c1ccc(C)o1	-	-	-	-	-
Cc1cccc(Nc2nc(CC(=O)O)cs2)c1	-	-	11	-	-
O=C(CCCc1nc(-c2ccccc2Cl)no1)NC1CCCC1	-	-	-	-	-
CNC[C@@H](CC1CCCCC1)NC[C@H](CC(C)C)NCCc1cccc(C(F)(F)F)c1	-	-	13	-	25
O=C(Cc1cccc2ccccc12)Nc1ccc(N2CCOCC2)cc1	-	-	-	-	-
CN(CC(=O)Nc1cccc(F)c1)C(=O)c1cc(=O)[nH]c2ccccc12	-	-	-	-	-
Nc1cccc2nsnc12	-	-	-	-	-
COc1ccc(Nc2nnc(-c3ccc(N4CCOCC4)c([N+](=O)[O-])c3)c3ccccc23)cc1	31	-	-	-	-
Cn1cccc1/C=C(/C#N)C(N)=S	-	37	-	-	-
C#CC(=O)N(c1cccc(OC)c1)C(C(=O)NC1CCCC1)c1cccs1 (stereo not drawn)	-	-	28	-	28
Cc1ccc(NC(=O)CN2CCN(C(=O)c3ccco3)CC2)cc1	-	-	-	-	-
O=C(Cc1ccc(Cl)cc1)NCCS(=O)(=O)N1CCN(c2ccccc2F)CC1	-	-	-	-	-
N#Cc1ccc(CN2CCN(C(=O)CCNS(=O)(=O)c3ccc(F)c(Cl)c3)CC2)cc1	48.8	-	-	-	-
O=S(=O)(c1ccc(F)cc1)N1CCN(CC(O)COCC2CCCO2)CC1 (stereo not drawn)	-	-	-	-	-
O=C(Cc1ccc(Cl)cc1)N/N=C1\CCCc2ccccc21	-	-	-	-	-
O=C1CCN(C(=O)Nc2cccc(Cl)c2)N1	-	-	11	-	-
Cn1c2ccccc2c(=O)c2c(=O)n(C3CCCCC3)c(-c3ccco3)nc21	-	-	13	-	-
Nc1ccc(-c2c3ccc(=O)cc-3oc3cc(O)ccc23)c(C(=O)O)c1	-	31.6	-	-	-
CC(=O)N1CCN(c2nnc(-c3ccc(C)cc3)c3ccccc23)CC1	-	-	-	-	-
O=C(N/N=C/c1ccccc1OC(F)F)c1cc(-c2ccncc2)nc2ccccc12	-	-	12.4	-	-
CCOC(=O)c1c(NC(=O)CSc2ncn[nH]2)sc(C(C)=O)c1C	-	-	-	-	-
CCN1CCN(S(=O)(=O)c2ccc(Cl)c(C(=O)N(CC)Cc3ccccc3)c2)CC1	-	-	-	-	-
C=C(C)c1cccc(C(C)(C)NC(=O)NCc2ccc(OC)c(OC)c2)c1	24	-	-	-	-
COc1ccccc1N1CCN(C(=O)c2cc3c(s2)CCCCC3)CC1	-	-	10.2	-	-
SMILES	HTR2A ag	OPRM1-OPRD1 inv	HTR5A ag ctr	HTR5A inv ctr	OPRM1-OPRD1 ag
CCCCC(=O)Nc1nnn(CCC)n1	-	-	-	-	-
CCCOc1ccc(C(=O)NC(=S)NNC(=O)c2c(-c3ccccc3)noc2C)cc1	-	46	-	44	-
NC(=O)C1(NC(=O)[C@@H]2CC3(CC(c4cccc(NC(=O)[C@@H]5CCC(=O)N5)c4)=NO3)CN2C(=O)Cc2ccc(Cl)cc2)CC1 (stereo partly drawn)	-	-	-	-	-
CNC[C@@H](Cc1ccccc1)NC[C@@H](CC1CCCCC1)NCCCc1ccccc1	-	-	20	-	23
CCc1nnc(NS(=O)(=O)c2ccc(Nc3ccc([N+](=O)[O-])c4nonc34)cc2)s1	-	36.1	-	30.9	-
CC(=O)NNC(=S)NC(=O)C(c1ccccc1)c1ccccc1	-	-	-	-	-
CC(=O)Oc1ccc(/C(C)=N/N2CCN(Cc3ccc(C)cc3)CC2)cc1	-	-	9.8	-	-
CN(C)c1ccc(CC(=O)N2CCCCC2c2cc(C(=O)Nc3ccccc3Cl)no2)cc1 (stereo not drawn)	-	.	.	.	.
CCc1nnc(NC(=O)c2nc(S(=O)(=O)Cc3ccccc3)ncc2Cl)s1	-	-	-	-	-
COC(=O)c1cn(NC(=O)c2cccc(N(C)C)c2)c(=O)c2ccccc12	-	-	9.2	-	-
COc1ccc(OC)c(CN2C(=O)c3ccccc3C2c2nnnn2-c2c(C)cccc2C)c1 (stereo not drawn)	-	.	.	.	.
O=C(CCN1C(=O)/C(=C/c2ccccc2)SC1=S)NCCc1ccc(O)cc1	-	-	14	-	-
CCOC(=O)Nc1sc(C)c(C)c1C(=O)OCC	-	-	13	-	-
C=CCn1c(O)c(N=NC(=O)CNC(=O)Cc2ccccc2)c2ccccc21	-	-	10.9	-	-
Cc1cc(C)n2nc(SCCC(=O)NCc3ccccc3)nc2n1	-	-	-	-	-
COCCNc1nc(NCCN2CCNC2=O)c2sccc2n1	-	.	.	.	.
CCOc1cc(CNS(=O)(=O)c2ccc3c(c2)CC(=O)N3C)cc(OCC)c1OCC	-	-	-	-	-
O=C1C=C(O)c2cccc3cccc1c23	-	-	-	-	-
COc1cccc(-c2cc(C(=O)Nc3ccncc3)c3ccccc3n2)c1	-	-	14	-	-
NS(=O)(=O)c1ccc(NNC(=O)c2ccccc2C(=O)O)cc1	-	.	.	.	.
COc1ccc(C(=O)CC2OC(=O)c3c2ccc(OC)c3OC)cc1 (stereo not drawn)	-	-	13	-	-
O=C(NCCc1c[nH]c2ccccc12)C(F)(F)F	-	-	13.7	-	-
CN=c1scc(-c2ccccc2F)n1/N=C/c1ccc[nH]1	-	-	-	-	-
CC1=NNC(=O)/C1=C\c1cn(-c2ccccc2)nc1-c1ccc(F)cc1	-	-	17	-	-
COc1cccc(CN(C(=O)c2ccco2)C2CCS(=O)(=O)C2)c1 (stereo not drawn)	-	-	13	-	-
SMILES	HTR2A ag	OPRM1-OPRD1 inv	HTR5A ag ctr	HTR5A inv ctr	OPRM1-OPRD1 ag
OC(COCc1cccs1)CN1CCN(c2ccccc2Cl)CC1 (stereo not drawn)	-	-	-	-	-
O=C(c1ccc2c3c(cccc13)CC2)C1CCCN(C(=O)c2ccc(=O)[nH]c2)C1 (stereo not drawn)	-	-	13	-	-
CCC(CC)NC(=O)c1nn(Cc2ccccc2)c(=O)c2ccccc12	-	-	9.8	-	-
CCC(Sc1nnc(-c2ccco2)n1C)C(=O)Nc1nnc(C)s1 (stereo not drawn)	-	-	-	-	-
CC(C)N(C(=O)[C@H]1C[C@H](CC(=O)NCC23CC4CC(CC(C4)C2)C3)C(=O)N2CCc3c([nH]c4ccc(Cl)cc34)[C@]12C)C(C)C	-	-	4.2	-	-
COc1ccc(NC(=O)C(Cl)=C(Cl)Cl)cn1	-	-	-	-	-
O=C(c1ccccc1Cl)N1CCC(N2CCC(C(=O)N3CCCC3)CC2)CC1	-	-	13	-	-
